PubChem BioAssay (NCI)
This is part of a sample that, as a whole, favours compounds with a hit. Of some 83,000 tested, about 20% had one in any assay.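 Note: values are percent growth. 100 is the growth of untreated cells, values between 100 and 0 indicate rising inhibition; between -100 and 0 indicates cell death.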 A number with no mark means an inactive call. Calls of active or inactive are those of the source. The calls were made as follows: active = growth percent below 10; inactive = the rest.

tested on: HL-60(TB) leukemia; assay: NCI-60 one-dose screen, 48 h (100 = growth as untreated, 0 = no growth, -100 = all killed); conditions: 10 µM unless noted

How did the growth turn out when `COc1ccc2c(c1)N(CCO)C1=C(C(=O)OC1)C2c1ccccc1` (configuration not stated) was run?
Its growth is -20% (active).

With `CC[C@@H]1OC(=O)[C@H](C)[C@@H](O[C@H]2C[C@@](C)(OC)[C@@H](O)[C@H](C)O2)[C@H](C)[C@@H](O[C@@H]2O[C@H](C)C[C@H](N(C)C)[C@H]2O)[C@](C)(O)C[C@@H](C)[C@@H]2N[C@@H](COCCOC)O[C@H]([C@H]2C)[C@]1(C)O` as the compound, how does the growth read?
Its growth is 94.2%.

How did the growth turn out when `COc1ccc(CCNC2=CC(=O)CCC2)cc1OC` was run?
Its growth is 69.4%.

How did the growth turn out when `COC(=O)CCc1c(/C=C2\N=C(c3ccc[nH]3)C=C2OC)[nH]c(C)c1C(=O)OCc1ccccc1` was run?
Its growth is -14.3% (active).

With `CCN(CC)CCCC(C)NCc1ccccc1` (configuration not stated) as the compound, how does the growth read?
The growth was 105%.

`Cc1ccc2nc(-c3ccc(N(C)C)c(Br)c3)cn2c1` was tested. Which growth did it give?
Its growth is 36.8%.

With `O=C1OCC2=C1C(c1ccncc1)c1cc3c(cc1N2CCO)OCO3` (configuration not stated) as the compound, how does the growth read?
Its growth is 99.2%.

`C/C(=N\NC(=O)C(C)SC(C)C(=O)N/N=C(\C)c1cccnc1)c1cccnc1` (configuration not stated) was tested. Which growth did it give?
Its growth is 77.1%.

With `COc1cc(C(=O)/C=C/c2ccc(N3CCN(C)CC3)cc2)cc(OC)c1OC` as the compound, how does the growth read?
Its growth is 98.2%.

`Cc1nc2ccccc2n1CC1C(=O)NC(=O)NC1=O` was tested. Which growth did it give?
Its growth is 102%.

For `O=C(NC1CCN(Cc2ccccc2)CC1)c1cc(C(=O)NC2CCN(Cc3ccccc3)CC2)cc(C(=O)NC2CCN(Cc3ccccc3)CC2)c1`, which growth is on record?
The growth was 64.3%.

With `CN(C)[C@@H]1C(=O)C(C(N)=O)=C(O)[C@@]2(O)C(=O)C3=C(O)c4c(O)cc(CN5CCc6ccccc6C5)c(Cl)c4C[C@H]3C[C@@H]12` as the compound, how does the growth read?
Its growth is -64.8% (active).

`CCOC(=O)CCN(c1c(Cl)ssc1=O)C(C)C` was tested. Which growth did it give?
The growth was 101%.

`CCN1CCN(CC(=O)Nc2nc3ccc(NCc4ccc(Cl)cc4)cc3s2)CC1` was tested. Which growth did it give?
The growth was 29%.

`COc1ccc(/C=C2/SC(=O)N(CC(=O)N3CCN(c4cc5c(cc4F)c(=O)c(C(=O)O)cn5C4CC4)CC3)C2=O)cc1` was tested. Which growth did it give?
Its growth is 105%.

Which growth does the source give for `N[C@@H](CC/[N+]([O-])=N/O)C(=O)O` here?
Its growth is 110%.

With `O=C(CCl)Nc1cc(O)c2c(c1)C(=O)c1cccc(O)c1C2=O` as the compound, how does the growth read?
Its growth is -44.4% (active).

How did the growth turn out when `OC(CNC1CCCCC1)Cn1c2ccc(I)cc2c2cc(I)ccc21` (configuration not stated) was run?
The growth was 93.7%.

`Cc1ccc2c(Cn3cc(CSc4nc5ccccc5o4)nn3)cc(=O)oc2c1` was tested. Which growth did it give?
Its growth is 109%.

For `Clc1nc(Cl)c2c(ncn2C/C=C\Cn2cnc3c(Cl)nc(Cl)nc32)n1`, which growth is on record?
Its growth is -80.7% (active).

`CCOC(=O)C(=Cc1ccc(-c2ccccc2)cc1)C(=O)OCC` was tested. Which growth did it give?
The growth was -10.6% (active).

With `Nc1cccc(-c2ccc(COc3ccc(CC4SC(=O)NC4=O)cc3)cc2)c1` (configuration not stated) as the compound, how does the growth read?
The growth was 43.4%.

How did the growth turn out when `COc1ccc2c(c1)C=CC(C#N)N2C(=O)c1ccccc1` (configuration not stated) was run?
The growth was -24.7% (active).

For `CC1=NN(c2cccc(Cl)c2)C(=O)/C1=C\c1cn(-c2nc(N3CCOCC3)nc(N3CCOCC3)n2)c2ccccc12`, which growth is on record?
The growth was 99.1%.

How did the growth turn out when `O=c1c(O)cccn1CCCNCCCN(CCCn1cccc(O)c1=O)CCCn1cccc(O)c1=O` was run?
The growth was 120%.

For `COc1ccc2cc(-c3ccnc4c(N=Nc5ccc(Cl)cc5)c(N)nn34)ccc2c1`, which growth is on record?
The growth was 98.8%.

How did the growth turn out when `Cc1ccc2nc(/C=C/c3ccc(N(C)C)cc3)cc(C)c2c1` was run?
The growth was 15.2%.

For `Cc1ccc(-c2[nH][nH]c(=O)c2-c2nc3ccccc3s2)cc1`, which growth is on record?
The growth was 101%.

How did the growth turn out when `COc1ccc(-c2nc3sccn3c2/C=C/C(=O)c2cc(OC)c(OC)c(OC)c2)cc1OC` was run?
The growth was 6.14% (active).

`Nc1nc(Nc2ccc(Cl)cc2)nn1S(=O)(=O)c1ccc(-c2ccc(F)cc2)cc1` was tested. Which growth did it give?
The growth was 110%.

Which growth does the source give for `COc1cc2c(cc1-c1c(C)noc1C)ncc1nc(C3CCCCC3)n(C3CCC(OC(F)F)CC3)c12` (configuration not stated) here?
The growth was -25.1% (active).

`O=C(CN1C=NC2C(N3CCOCC3)=NC=NC21)c1cccc2ccccc12` (configuration not stated) was tested. Which growth did it give?
The growth was 103%.

`COc1ccc2c(c1)C(C)Cc1c(ncnc1-n1cnc3cc(C)ccc31)N2C` (configuration not stated) was tested. Which growth did it give?
Its growth is -25.8% (active).

`COc1cc2c(c(OC)c1)C1c3cc(OC)ccc3NC(=O)N1CC2` (configuration not stated) was tested. Which growth did it give?
Its growth is 66.3%.

Which growth does the source give for `Cc1cc(Nc2ncc(Cl)c(Nc3ccccc3S(=O)(=O)C(C)C)n2)c(OC(C)C)cc1C1CCNCC1` here?
The growth was -65% (active).

`CCCC(=O)Nc1ccccc1C(=O)O` was tested. Which growth did it give?
The growth was 94.1%.

Which growth does the source give for `COc1ccc2[nH]c(C(=O)OCc3ccc4c(Br)cc(Br)c(O)c4n3)cc2c1` here?
The growth was -32.7% (active).
